Source: PubChem BioAssay (NCATS)
Results filed as inconclusive are left out. A call without a number means that no potency is given here. Calls of active or inactive are those of the source. The call rests on the fitted dose curve; in most records, active means well fitted inhibition curve with a large enough effect; inconclusive means small, poorly fitted or top-dose-only effect; inactive means flat fitted curve, though single readings scatter.

The molecules below were run against Phospholipid hydroperoxide glutathione peroxidase GPX4 (Homo sapiens) (UniProt P36969) (assay: Primary qHTS Assay for Inhibitors of Recombinant Selenoprotein Glutathione Peroxidase 4 (GPX4) (AID 1845192; further: nearly all actives have a fitted effect of over 65% in size)). Details: recombinant GPX4, GR-coupled NADPH fluorescence, 15 min; series mostly up to 50 µM.
Sequence of Phospholipid hydroperoxide glutathione peroxidase GPX4 (Homo sapiens) (P36969 whole entry, looked up): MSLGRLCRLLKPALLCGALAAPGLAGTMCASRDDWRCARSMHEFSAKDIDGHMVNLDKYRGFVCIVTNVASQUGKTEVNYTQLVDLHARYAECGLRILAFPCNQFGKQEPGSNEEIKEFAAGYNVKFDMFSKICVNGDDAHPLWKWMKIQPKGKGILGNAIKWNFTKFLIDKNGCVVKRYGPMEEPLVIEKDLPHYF
Outline: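 GR-coupled assay: recombinant GPX4 preincubated 30 min with compound at room temperature; final 200 nM GPX4, 1 mM GSH, 0.5 mM cumene hydroperoxide, 0.5 mM NADPH, 100 nM GR, 0.01% BSA, pH 7.5 Tris. NADPH fluorescence (340/450 nm) read at 0 and 15 min.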
COc1ccc(S(=O)(=O)Nc2c(C)cc(C)cc2C)cc1 was tested, and the Potency was “inactive”. With CC1=C(C(=O)Nc2cc(Cl)ccc2Cl)C(c2ccco2)C2=C(CCCC2=O)N1 (stereo not drawn) the Potency was “inactive”. For CC(=O)O[C@H]1C[C@@](O)(C(C)C)[C@@H]2[C@@H](OC(=O)c3ccc(O)cc3)CC(C)=CC[C@@]12C, the Potency was “inactive”. With CCCCc1c(-c2ccc(OC)cc2)[nH]c2nccnc12 the Potency was “inactive”. In the case of CC(C)S(=O)(=O)Nc1ccc(F)c(C(=O)c2c[nH]c3ncc(-c4cccnc4)cc23)c1F, the Potency is reported as “inactive”. O=C(N[C@@H]1CCCc2c1cnn2-c1ccc(F)cc1F)c1ccccn1 was tested, and the Potency was “inactive”. With Cn1ncc(Cl)c1-c1cc(C(=O)N[C@H](CN)Cc2cccc(F)c2)sc1Cl the Potency was “inactive”. For O=C(NCCCn1ccnc1)c1cc(-c2ccco2)on1, the Potency was “inactive”. CC1(C)CC[C@]23CO[C@@]4(CCC5[C@@]6(C)CC[C@H](O[C@@H]7OC[C@H](O[C@@H]8O[C@H](CO)[C@@H](O)[C@H](O)[C@H]8O[C@@H]8OC[C@@H](O)[C@H](O)[C@H]8O)[C@H](O)[C@H]7O)[C@@](C)(CO)C6CC[C@@]5(C)[C@]4(C)CC2=O)[C@@H]3C1 (stereo partly drawn) was tested, and the Potency was “inactive”. With C=C1CC2OC(=O)C(COC)C2C(OC(=O)/C(C)=C\C)CC2(C)OC1=CC2=O (stereo not drawn) the Potency was “inactive”. In the case of CN(C)C(=O)NC1(c2ccccc2)CCN(CCC[C@]2(c3ccc(Cl)c(Cl)c3)CCCN(C(=O)c3ccccc3)C2)CC1, the Potency is reported as “inactive”. In the case of CCN(Cc1cc(Nc2nc(C)cn3c(-c4cn[nH]c4)cnc23)sn1)C(C)(C)CO, the Potency is reported as “inactive”. With O=S(=O)(NCc1ccccn1)c1ccc(Br)c2ccccc12 the Potency was “inactive”.
